# HIV Env fusion = inhibitors of HIV-1 Env-driven cell-cell fusion, primary screen, HeLa-JRFL effector, CEM21 target cells, luciferase; inhibition, % at 12.3 µM; actives 1.1% (n = 360,000); AID 651610, 2012;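 active = mean replicate inhibition score of at least 50 and every replicate individually at or above 50; inconclusive = only one of the two criteria met; inactive = mean below 50 and not all replicates reaching 50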;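 also: 0% = plate neutral controls and 100% = maraviroc near 300 nM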
# esBAF inh = Bmi1 luciferase reporter increase in mESCs, primary screen, esBAF inhibitor project, mouse ES cells, Bmi1 luciferase knock-in, single point; AID 602393, 2012; actives 2% (n = 350,000); 24 h; 100% = twice the neutral-well signal; reporter increase, % at 12.5 µM; in the data active = activation above about 40%; inconclusive = no clear call, values can overlap the other calls;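 also: 0% = median of the plate's neutral control wells and 100% = double that signal; a rise in the Bmi1 reporter signal indicates esBAF inhibition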
# MITF TRPM1 HTS = activators of MITF-driven TRPM1 promoter reporter, primary screen, cell-based, SK-MEL-5, luciferase, single point; SK-MEL-5 TRPM1-promoter luciferase, 24 h; % of positive control, neutral wells = 0; actives 0.75% (n = 300,000); activation, % at 12.5 µM; AID 588334, 2011;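 active = mean activation of at least 80% with every replicate also reaching 80%; inconclusive = mean reaches 80% but some replicate falls short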;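 also: 0% = neutral control wells and 100% = parthenolide positive control wells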
# miR122 inh = miR-122 Renilla sensor signal increase in Huh7, primary screen, miR-122 inhibitor project, cell-based, single point, plate reader. actives 0.3% (n = 340,000). Huh7 miR-122 Renilla luciferase sensor, 48 h; neutral wells = 0, positive control = 100. activation (reporter increase), % at 12.5 µM;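 active = mean replicate activation score at least 90 and every replicate individually at or above 90; inconclusive = only one of the two criteria met; inactive = neither criterion met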;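 also: higher luciferase means less miR-122 activity so hits act as miR-122 inhibitors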
# Wnt bcat act = Wnt/beta-catenin pathway activators, primary screen, cell-based, plate reader, single point. Wnt/beta-catenin reporter cell assay, activator. activation, % at 9.35 µM. actives 1.2% (n = 300,000); in the data active = activation above about 30%, passing the limit was not always enough; inconclusive = no clear call, values can overlap the other calls;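 also: 0% = neutral control wells and 100% = positive control wells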
# Numbers without * were called inactive; u = inconclusive; x = no result shown; ! = not active in a repeat; [ ] = another dose, or the depositor's remark. In the library only some 3.4% were active in any assay of this set; here they are far more common.
SMILES,HIV Env fusion,esBAF inh,MITF TRPM1 HTS,miR122 inh,Wnt bcat act
CCOc1ccc(/C=C2/SC(=O)NC2=S)cc1,x,x,12,-4,x
O=C(Nc1ccc(Cl)cc1)c1ccco1,-28,37,45,-7,45*
CS(=O)(=O)N1N=C(c2ccc(Cl)cc2)CC1c1cccs1 (stereo unspecified),-38,x,44,126*,x
C[C@H](CO)N1C[C@H](C)[C@H](CN(C)C(=O)C2CCC2)Oc2cc(-c3ccccc3)ccc2S1(=O)=O,18[16.7 µM],x,x,17[16.7 µM],x
COc1cccc2sc(NNC(=O)C3=COCCO3)nc12,3,46*,20,-3,20
CCN(Cc1ccccc1)C(c1ccccn1)c1nnnn1C1CCCCC1 (stereo unspecified),x,-9,-9,-13,x
NC(=O)c1sc2nc3c(c(-c4cccnc4)c2c1N)CCC3,x,5,1,-5,x
Cc1ccc(-c2nnc(SCc3ccccc3F)o2)cc1,-262,x,99*,2,29
O=C(C[C@H]1CC[C@H]2[C@@H](COC[C@@H](O)CN2S(=O)(=O)c2ccc(Cl)cc2)O1)NCCN1CCCC1,x,1,x,0[16.7 µM],x
O=C(C[C@@H]1CC[C@@H]2[C@H](COC[C@H](O)CN2C(=O)c2ccc(F)cc2)O1)NCc1cccc(F)c1,x,0,x,-3[16.7 µM],x
COc1cc(O)c2c(=O)cc(-c3ccccc3)oc2c1,x,50*,95*,-2,23
Cc1ccc(NC(=O)Nc2ccccc2C(=O)NCc2ccccc2)cc1,x,51*,48,7,x
Cc1nc2ccc(N=NC3=C(O)CCCC3=O)cc2s1,-23,5,48,-3,x
COc1ccc2c(c1)CCc1c(C(=O)NCC(C)C)noc1-2,-243,21,109*,-25,53*
O=C(Nc1nc2c(F)cc(F)cc2s1)c1ccc([N+](=O)[O-])o1,x,57*,x,x,3
Cc1nnc2sc(COc3ccccc3)nn2c1=O,2,4,1,-5,-2
O=C(Nc1ccc(N2CCOCC2)nc1)c1ccc(C(F)(F)F)cc1,26,x,9,x,-2
C[C@@H]1CN([C@@H](C)CO)C(=O)c2cc(NC(=O)Nc3cccc4ccccc34)ccc2O[C@@H](C)CCCCO[C@H]1CN(C)C(=O)CCCN(C)C,-43[16.7 µM],0,x,3[16.7 µM],x
COC(=O)c1sccc1NC(=O)c1ccc(C#N)cc1,x,-3,x,2,x
c1ccc(CSc2ncnc3c2ncn3C2CCCCO2)cc1 (stereo unspecified),-24,84*,100*,1,-4
Cc1ccc(OCC(=O)Nc2ccc3c(c2)nc(CCN2CCN(c4ccccn4)CC2)n3C)cc1,61*,-16,x,-6,-2
Cc1ccc(-n2ncc3c(NCc4cccnc4)ncnc32)cc1C,-96,75*,69,-14,13
CCC(=O)Oc1ccc(-c2cnc3ccccc3n2)cc1,x,30,50,-4,28
COc1ccc(C(=O)OCC(=O)c2ccc[nH]2)cc1,-31,51*,76,9,26
Cc1nn(-c2ccccc2)c(Cl)c1/C=N/NC(=O)OC(C)(C)C,17,x,57,-6,34*
SMILES,HIV Env fusion,esBAF inh,MITF TRPM1 HTS,miR122 inh,Wnt bcat act
O=S(=O)(NCC[C@@H]1CC[C@H](NS(=O)(=O)c2ccccc2Cl)[C@H](CO)O1)c1ccc(Cl)cc1,50[16.7 µM],4,x,x,x
CN(Cc1cnc2nc(N)nc(N)c2n1)c1ccc(C(=O)N[C@@H](CCC(=O)O)C(=O)O)cc1,62*!,-45,-35,-9,-2
CC(C)(C)NS(=O)(=O)c1ccc(NC(=S)NC(=O)C2CC2)cc1,9,-1,-5,196*,0
Cc1ccc(C)c(C(=O)O/N=C(\N)c2ccc(Br)cc2)c1,10,43*,x,-2,26
O=C(C[C@H]1CC[C@@H]2[C@H](COC[C@@H](O)CN2Cc2nccs2)O1)NCc1ccccc1F,x,-1,x,7[16.7 µM],x
O=S1(=O)N[C@H](Cc2ccccc2)COc2cccc(F)c21,57*,x,x,x,-1
CCNC(=O)C[C@H]1CC[C@@H]2[C@H](COc3ccc(NC(=O)c4ccccc4)cc3C(=O)N2C)O1,7[16.7 µM],-3,x,17[16.7 µM],x
O=C(Cc1ccccn1)NCC[C@@H]1CC[C@H](NS(=O)(=O)c2ccc(Cl)cc2)[C@@H](CO)O1,5[16.7 µM],4,x,x,x
O=C(Cc1ccccc1)N/N=C/C=C/c1ccccc1[N+](=O)[O-],-24,x,x,2,35*
O=C(CCN1CCCCC1)N[C@@H]1CC[C@@H](CCNS(=O)(=O)c2ccccc2)O[C@H]1CO,5[16.7 µM],-8,x,3[16.7 µM],x
CCCNC(=O)N[C@@H]1C=C[C@H](CC(=O)NCCc2ccccc2)O[C@@H]1CO,5[16.7 µM],1,x,x,x
C[C@@H]1CN([C@H](C)CO)C(=O)Cc2cc(NS(=O)(=O)c3ccccc3)ccc2O[C@@H]1CN(C)S(C)(=O)=O,-1[16.7 µM],3,x,1[16.7 µM],x
COc1ccccc1N1CCN(/N=C/c2ccc([N+](=O)[O-])cc2)CC1,-32,u,x,-2,13
CO[C@H]1CC[C@@H]2CCN(C)C(=O)[C@@H](C)CN(C)C(=O)c3cccc(C#N)c3OC[C@H]1O2,6[16.7 µM],-5,x,x,x
CCOc1ccc(NC(=O)Cc2ccccc2)cc1,x,66*,83*,-6,35*
Nc1ccc2c(c1)C/C(=C/c1ccco1)C2=O,-69,x,55,x,66*
Cc1ccc2nc(N3C(=O)C(O)=C(C(=O)c4ccc(C)o4)C3c3ccco3)sc2c1 (stereo unspecified),-20,u,1,-2,18
CN1CCN(CCCNC(=O)C2CC(=O)N(C3CCCCC3)C2)CC1 (stereo unspecified),x,-10,-1,7,x
CN(C)C(=O)C[C@@H]1CC[C@H](NC(=O)C2CC2)[C@@H](CO)O1,-16[16.7 µM],2,x,x,x
CCCC#Cc1cnc2c(c1)C(=O)N([C@@H](C)CO)C[C@H](C)[C@@H](CN(C)C(=O)Cc1cccnc1)O2,-2[16.7 µM],-4,x,0[16.7 µM],x
COc1ccc(NC(=O)C(=S)NC2CCCCC2)cc1,-104,36,69,-7,39*

# Screening data deposited in PubChem BioAssay by Broad Institute.
